PMK inhibit: S. pneumoniae PMK inhibitors, primary screen, biochemical, mevalonate pathway, pilot trial included; purified PMK, PK/LDH-coupled NADH absorbance 340 nm; inhibition, % at 10 µM; 65,000 compounds, 0.49% hits; AID 539, 2006;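 active = top-ranked compounds by inhibition in the single 10 µM screen, taking a fixed number of the strongest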
Spn DPM-DC inh: S. pneumoniae DPM-DC inhibitors, primary screen, biochemical, PK/LDH-coupled NADH fluorescence; calls only at 10 µM; purified DPM-DC; 65,000 compounds, 0.49% hits;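 active = the 320 compounds with the highest percent inhibition in the single-dose primary screen, excluding strongly autofluorescent ones, cut at about 32% in these data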;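 also: kinetic rate of NADH fluorescence loss reporting ADP formed by the decarboxylase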
Autofluor 339: intrinsic fluorescence of library compounds, ex339/em460 – biochemical, MLSMR library, data from DPM-DC assay, artefact control, profiling panel | compound autofluorescence, ex339/em460 nm, NADH buffer; hits give high values; 1 = no-compound wells, NADH background | fluorescence fold increase at 10 µM | 65,000 compounds, 5.5% hits | AID 709, 2007;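 active = at 10 µM, mean starting fluorescence two-fold or more over control wells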;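 also: signal is the first read of a kinetic run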
NADH coupling: inhibitors of PK/LDH coupling enzymes, profiling panel, artefact control, biochemical, MLSMR library. coupled PK/LDH NADH assays, four targets. IC50, µM (highest dose often 10 µM). 65,000 compounds, 0.02% hits;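 active = single-dose screening hits from any of four coupled enzyme assays that gave an IC50 when retested across doses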;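 also: the DPM-DC format reads NADH fluorescence rather than 340 nm absorbance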
MK inhibit: S. pneumoniae MK inhibitors, primary screen, biochemical, PK/LDH-coupled NADH absorbance; mevalonate kinase [Streptococcus pneumoniae D39]; purified MK, PK/LDH-coupled NADH absorbance 340 nm; inhibition, % at 10 µM; 65,000 compounds, 0.48% hits;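 active = ranked among the strongest by inhibition in the single 10 µM screen, a fixed top-ranked set picked for dose follow-up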
Abs 340nm: compound light absorbance at 340 nm, profiling panel, artefact control, biochemical, MLSMR library, data from PS, PMK, MK assays; 65,000 tested, under 10 active; compound absorbance at 340 nm, fold over control; fold change at 10 µM;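 active = at 10 µM dose, initial 340 nm absorbance at least 2 fold that of control wells; inactive = change under 2 fold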;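 also: initial absorbance extrapolated from kinetic A340 decline of NADH oxidation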
Each line names hits and unclear results; the compound was inactive in the other large screens; [ ] = remark or other dose. Sampled rows, rich in hits. Any-hit rate of the full collection: about 6.5%.

Cc1cc(N2CCOCC2)nc2ccc(NC(=O)CCC(=O)N3CCC4(CC3)OCCO4)cc12	Autofluor 339 4.76 (not shown: Spn DPM-DC inh)
CN1C(=O)N(C)C(=O)C2(Sc3ccccc3C2=O)C1=O	Autofluor 339 5.03 (not shown: Spn DPM-DC inh)
Fc1ccccc1N1CCN(Cc2c(F)cccc2F)CC1	MK inhibit 49.0
Cc1cc(OCc2nn[nH]n2)c2c3c(c(=O)oc2c1)CCCC3	Autofluor 339 3.81 (not shown: Spn DPM-DC inh)
Cc1ccc2c(c1)CC1(CN2C)C(=O)NC(=O)N(c2ccc(C)c(C)c2)C1=O (stereo not drawn)	none
CCCC(C)(COC(N)=O)COC(=O)NC(C)C (stereo not drawn)	none
Cc1cc2c(C(F)(F)F)cc(=O)oc2c2c1NCCC2	PMK inhibit 26.0
CCOC(=O)c1c(N)n(CCN2CCCCC2)c2nc3ccccc3nc12	Autofluor 339 4.92 (not shown: Spn DPM-DC inh)
COCCn1cc(C(=O)N2CCC3(CC2)OCCO3)c2c3ccccc3n(C)c2c1=O	Autofluor 339 4.31 (not shown: Spn DPM-DC inh)
CCCNc1oc(-c2cccc3ccccc23)nc1C#N	Autofluor 339 3.77 (not shown: Spn DPM-DC inh)
COc1cc(OC)c(OC)cc1CNCCc1ccc(OC)c(OC)c1	MK inhibit 42.0
Cc1cccc(N2CCc3c2nc2ccccc2c3N)c1	Autofluor 339 3.8 (not shown: Spn DPM-DC inh)
CCC(=NCCCN1CCOCC1)c1c(O)n(Cc2ccccc2)c(=O)[nH]c1=O	none
COCCNC(=O)c1c(NC(=O)c2ccco2)n(Cc2ccccc2)c2nc3ccccc3nc12	Autofluor 339 3.76 (not shown: Spn DPM-DC inh)
Cc1cccn2c(NCC3CCCO3)c(C(C)C)nc12 (stereo not drawn)	Autofluor 339 3.63 (not shown: Spn DPM-DC inh)
CCOCC(=O)NC1CCSC1=O (stereo not drawn)	PMK inhibit 25.0
c1ccc2c(c1)[nH]c1cnccc12	Autofluor 339 2.42 (not shown: Spn DPM-DC inh)
CC(C)(C)OC(=O)c1c(N)n(Cc2ccco2)c2nc3ccccc3nc12	Autofluor 339 2.5 (not shown: Spn DPM-DC inh)
Clc1ccc(COC(Cn2ccnc2)c2ccc(Cl)cc2Cl)c(Cl)c1 (stereo not drawn)	none
CN1CCc2nc(SCC(=O)OC(C)(C)C)c(C#N)cc2C1	Autofluor 339 2.32 (not shown: Spn DPM-DC inh)
Cn1c2ccccc2c2c(C(=O)N3CCC4(CC3)OCCO4)cn(C3CCCC3)c(=O)c21	Autofluor 339 2.09 (not shown: Spn DPM-DC inh)
Cn1cc(CCC(=O)N2CCC3(CC2)OCCO3)c2ccccc21	none
COc1ccc(CN2CCN(c3ccccc3)CC2)c(C)c1C	MK inhibit 50.0
COc1ccccc1N1CCN(Cc2ccccc2Cl)CC1	MK inhibit 49
CCCS(=O)(=O)N1CCCC(C(=O)N2CCC3(CC2)OCCO3)C1 (stereo not drawn)	none
CN(C)P(=NC(=S)c1cccn1C)(N(C)C)N(C)C	none
c1ccc2c3c([nH]c2c1)CNCC3	none
CCCCn1c(C)c(C(=O)OCC)c2c(CN3CCOCC3)c(O)ccc21	none
CC12CCCCC1=NC(c1ccc(Br)cc1)N2O (stereo not drawn)	none
Cc1[nH]c2ccccc2c1/C=N/O	none
CCC(C)NC(=O)c1c(N)n(CC2CCCO2)c2nc3ccccc3nc12 (stereo not drawn)	Autofluor 339 2.47 (not shown: Spn DPM-DC inh)
CCOC(=O)c1c(C)n(Cc2ccco2)c2ccc(O)cc12	none
C=CCOC(=O)COc1cc(C)cc2oc(=O)c3c(c12)CCC3	Autofluor 339 2.42 (not shown: Spn DPM-DC inh)
COc1cc(OC)c(OC)cc1CNC(C)C(O)c1ccccc1 (stereo not drawn)	none
CN1C(=O)N(C)C(=O)C(CCc2ccccn2)(CCc2ccccn2)C1=O	none
CC(=O)c1c(C)[nH]c(C(=O)N2CCC3(CC2)OCCO3)c1C	none
O=P1(NC2CCCC2)COc2ccccc2OC1	Spn DPM-DC inh active
CN1C(=O)N(C)C(=O)C(CCc2ccncc2)(Cc2ccc3c(c2)OCO3)C1=O	none
CCOC(=O)C1SC2(C(F)(F)F)CC1(O)c1c(C)cc(C)nc1O2 (stereo not drawn)	none
Cc1ccnc(-n2c(C)nc3ccccc3c2=O)c1	none
CCCCOC(=O)COc1cc(C)cc2oc(=O)c3c(c12)CCC3	none
O=C(c1ccc2nc(-c3ccco3)c(-c3ccco3)nc2c1)N1CCC2(CC1)OCCO2	none
CCOc1cc(-c2nc3c(C)cccn3c2NCC2CCCO2)ccc1O (stereo not drawn)	Autofluor 339 3.91 (not shown: Spn DPM-DC inh)
COCCCn1c(N)c(C(=O)OC(C)COC)c2nc3ccccc3nc21 (stereo not drawn)	Autofluor 339 3.9 (not shown: Spn DPM-DC inh)
CCCCn1c(N)c(C(=O)NCCN2CCOCC2)c2nc3ccccc3nc21	Autofluor 339 2.08 (not shown: Spn DPM-DC inh)
COC(=O)c1c(C)n(Cc2ccc3c(c2)OCO3)c2ccc(O)cc12	none
Cc1ccc(C)c(NC(=O)CSc2nnc([C@@H](N)Cc3c[nH]c4ccccc34)o2)c1	none
Nc1c(C(=O)NCCN2CCOCC2)c2nc3ccccc3nc2n1Cc1ccco1	Autofluor 339 3.89 (not shown: Spn DPM-DC inh)
CSc1ccc(C(=O)C(C)(C)N2CCOCC2)cc1	none
CC12CN3CC(C)(CN(C1)C3c1cccs1)C2O (stereo not drawn)	none
CCC(C)NC(=O)c1c(N)n(Cc2ccc3c(c2)OCO3)c2nc3ccccc3nc12 (stereo not drawn)	Autofluor 339 3.95 (not shown: Spn DPM-DC inh)
NCC1(c2ccc3c(c2)OCCO3)CCCC1	none (no result: MK inhibit)
Fc1ccccc1N1CCN(Cc2ccc3c(c2)OCO3)CC1	none
Cc1c2cnn(CC(=O)N3CCC4(CC3)OCCO4)c(=O)c2c(C)n1Cc1ccc(F)cc1	PMK inhibit 29.0
CCCC(=O)c1c(O)[nH]c(=O)[nH]c1=O	none
CCC(=NCC1CCCO1)c1c(O)n(-c2ccccc2)c(=O)[nH]c1=O (stereo not drawn)	none
O=C1NC(=O)C(CCc2ccncc2)(C2CCCCC2)C(=O)N1	none
O=C(c1ccc2nc3ccc(Cl)cc3c(=O)n2c1)N1CCC2(CC1)OCCO2	Autofluor 339 3.3 (not shown: Spn DPM-DC inh)
O=C(Cn1ncc2c3ccccc3n(Cc3ccccc3)c2c1=O)N1CCC2(CC1)OCCO2	none
Nc1c(C(=O)NCCc2ccccc2)c2nc3ccccc3nc2n1CCN1CCOCC1	Autofluor 339 3.88 (not shown: Spn DPM-DC inh)
COc1cc(CN2CCN(C(=O)COc3ccccc3)CC2)cc(OC)c1OC	MK inhibit 47.0
Cc1cc(C)n2nc(SC(C)C(=O)N3CCC4(CC3)OCCO4)nc2n1 (stereo not drawn)	none
COC1=CC(=O)OC(/C=C/c2ccccc2)C1 (stereo not drawn)	none
Cc1c2ccncc2c(C)c2c1[nH]c1ccccc12	Spn DPM-DC inh active[fluoresces], Autofluor 339 2.02
CCCCOCCCn1c(N)c(C(=O)OC(C)COC)c2nc3ccccc3nc21 (stereo not drawn)	Autofluor 339 2.35 (not shown: Spn DPM-DC inh)
CCC(=NCC1CCCO1)c1c(O)n(-c2ccc(Cl)cc2)c(=O)[nH]c1=O (stereo not drawn)	none
Nc1ccccc1C(=O)OCCOc1ccccc1	Autofluor 339 2.8
N=C(N)c1c(O)n(C2CCCCC2)c(=O)n(C2CCCCC2)c1=O	none
